TRHR agonist – TRH receptor (human) agonism; P34981; TRHR cells, calcium flux fluo-8, FDSS agonist mode; 360,000 tested, 0.18% active; activation, % at 2 µM; also: 0% is about no effect
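TRHR-expressing cells loaded with fluo-8 calcium dye; 23 nL library compound pin-transferred, kinetic FDSS fluorescence (Ex 480/Em 530) recorded about 180 s for agonist-induced calcium release, before a 10 nM TRH EC20 addition for potentiator mode.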
TRHR enhancer – allosterically enhances the human TRH receptor | enhancement, % at 2 µM | P34981 | TRHR cells, fluo-8 calcium fluorescence, EC20 TRH enhancement | 360,000 tested, 0.66% active; in the data active = enhancement above about 30%; also: 0% is about no effect
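Enhancer read-out: after compound pinning and an initial kinetic agonist-mode read, an EC20 of TRH (10 nM final) was injected and fluo-8 calcium signal (Ex 480/Em 530) followed at 1 s/cycle for 100 cycles in TRHR-expressing cells.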
D1 ag – agonists of human D1 dopamine receptor | P21728 | HEK293 T-REx D1 cells, calcium flux, agonist mode | activation, % at 2 µM | 360,000 tested, 1% active; also: 0% is about no effect
Target sequence (P21728 whole entry, looked up): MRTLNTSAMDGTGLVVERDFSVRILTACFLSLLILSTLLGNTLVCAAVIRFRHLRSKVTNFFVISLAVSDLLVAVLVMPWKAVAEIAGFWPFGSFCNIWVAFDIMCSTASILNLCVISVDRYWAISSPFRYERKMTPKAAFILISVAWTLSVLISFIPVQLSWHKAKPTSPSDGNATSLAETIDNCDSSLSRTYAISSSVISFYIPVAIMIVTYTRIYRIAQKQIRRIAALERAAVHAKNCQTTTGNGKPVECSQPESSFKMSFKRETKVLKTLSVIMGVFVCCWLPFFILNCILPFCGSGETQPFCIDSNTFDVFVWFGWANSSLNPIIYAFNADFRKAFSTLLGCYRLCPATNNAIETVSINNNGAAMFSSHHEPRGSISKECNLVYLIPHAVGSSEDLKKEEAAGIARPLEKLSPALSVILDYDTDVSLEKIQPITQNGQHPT
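Inducible HEK293 T-REx D1 cells, force-coupled to calcium signalling, were plated at 4000 cells/well with tetracycline and held overnight at 30 C. After no-wash calcium dye loading, compound-evoked calcium rise over 180 s flagged agonists.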
D1 potentiator – potentiators of human D1 dopamine receptor. P21728. HEK293 TREx D1 cells, calcium flux, dopamine EC20 potentiation. potentiation, % at 10 µM. 360,000 tested, 0.036% active. AID 504651; in the data active = potentiation above about 30%; also: 0% is about no effect
D1 antagonist – human D1 dopamine receptor antagonism. AID 504652. activity change, negative = inhibition, % at 10 µM. HEK293 TREx D1 cells, calcium flux, dopamine EC80; active compounds read low. 360,000 tested, 3.2% active. P21728; in the data active = activity change below about -30%; also: % is scaled to controls: 0 for no effect and ±100 for the full control effect
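After overnight tetracycline induction at 30 C, force-coupled D1 HEK293 cells took up a no-wash calcium dye at room temperature. Compounds were added and monitored 180 s, and the response to EC80 dopamine was then recorded.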
Starred values were filed as active, the others as inactive; ! = not active in a repeat. Compounds with a hit are over-represented: about 4.7% of the library has one in this group of screens. Rule as the data show it, unless noted: active = activation above about 30%; inactive = the rest.

SMILES	TRHR agonist	TRHR enhancer	D1 ag	D1 potentiator	D1 antagonist
CCC1(C)N([O-])C(C)=C(c2ccccc2)[N+]1=O (centres undefined)	4	1	0	0	1
CC(C)(C)/C(O)=C/c1nc2ccccc2[nH]c1=O	1	5	45*	-1	-7
COc1ccccc1CNC(=O)c1cc2cccc3c2n1CC(C)S3 (centres undefined)	-1	3	5	9	2
O=C(COC(=O)c1ccc(O)cc1)NC1CCCC1	0	28	3	4	0
COc1ccc(C2Nc3ccccc3C(=O)N2c2ccccc2)cc1Cn1cc([N+](=O)[O-])cn1 (centres undefined)	1	9	1	0	-4
O=[N+]([O-])c1cccc(-c2ccc(/C=N/Nc3nc(N4CCCCC4)nc(N4CCCCC4)n3)o2)c1	-1	-2	5	1	3
COc1cccc(COC(=O)C2CCN(S(=O)(=O)c3ccc(C)cc3)CC2)c1OC	0	-8	10	1	-38*
O=C(NCc1ccco1)c1ccccc1	1	6	0	-6	0
COc1ccc(-c2ccc3c(N)c(C(=O)NC(C)C)sc3n2)cc1OC	-3	7	1	3	18
CCCCC1(C)NC(=O)N(CC(=O)Nc2cc(S(=O)(=O)N3CCOCC3)ccc2Cl)C1=O (centres undefined)	0	3	0	3	-9
CCN1CCN(c2ccc(S(=O)(=O)N3CCOCC3)cc2NC(=O)C(C)Oc2ccc(F)cc2)CC1 (centres undefined)	2	9	3	-2	4
CCOC(=O)Cn1c(=N)n(CCOc2ccc(OC)cc2)c2ccccc21	2	-4	11	-2	4
Nc1c(C(=O)c2ccc(F)cc2)sc(Nc2ccccc2F)c1S(=O)(=O)c1ccc(Br)cc1	4	-14	83*	-3	-26
COc1ccccc1N(C)S(=O)(=O)c1ccc(C(=O)Nc2ncc(C)s2)cc1	1	3	3	-3	-1
CC(=O)c1cccc(CN2CCCC(C(=O)Nc3ccc(-c4ccco4)cc3)C2)c1 (centres undefined)	0	-2	12	-11	-46*
O=c1c2cc3c(cc2n(Cc2cccc(F)c2)c(=O)n1Cc1nc(-c2ccccc2)no1)OCO3	0	7	1	-1	-2
Cc1ccc(C)c(S(=O)(=O)N2CCN(C(=O)CSc3ccccc3)CC2)c1	1	3	-1	-4	-41*
O=C(NCc1nnnn1-c1ccc(F)cc1)C1CC(=O)N(c2ccc(F)cc2)C1 (centres undefined)	0	-7	0	0	-30*
Cc1cccc(N(CC(=O)NCCSCc2ccccc2)S(=O)(=O)c2ccccc2)c1C	2	-10	30*	0	0
Cc1ccc(NS(=O)(=O)c2ccc(C(=O)N3CCCC(C(F)(F)F)C3)cc2)cc1 (centres undefined)	16	-3	70*	4	-62*
Cc1ccc(Nc2ncnc3c2cnn3-c2ccc(C)cc2)cc1	-1	6	0	-4	2
CN1CCN(C(=S)c2cn(Cc3ccc(Br)cc3)c3ccccc23)CC1	0	-12	10	-4	10
CCOc1ccc(-c2c(C(=O)N/N=C/c3ccc(C)cc3)nnn2-c2nonc2N)cc1	0	13	44*	27	44
COc1ccc(CNS(=O)(=O)c2ccc(F)c(C(=O)Nc3ccccc3OC)c2)cc1	-1	-4	3	-7	-37*
CCOC(=O)C(Cc1ccccc1)NC(=O)CCc1nnc2ccc(N3CCOCC3)nn12 (centres undefined)	0	-3	2	-6	-30*
SMILES	TRHR agonist	TRHR enhancer	D1 ag	D1 potentiator	D1 antagonist
COc1ccc([C@H]2CC(=O)C=C(c3cccc(F)c3OC)C2)cc1	0	0	2	-3	-2
CSc1ncc(Cl)c(C(=O)Nc2c(C(=O)c3ccc(C)cc3)oc3ccccc23)n1	0	0	-1	-2	-4
CC(OC(=O)c1ccc2c(=O)n3c(nc2c1)CCCCC3)C(=O)Nc1ccc(F)cc1Cl (centres undefined)	0	1	0	-4	-37*
Cc1ccc(C)c(NC(=O)Cn2c(=O)n(CCC(C)C)c(=O)c3cccnc32)c1	0	2	0	-7	-43*
COC(=O)c1c(C)sc(-c2c(-c3cccc(Cl)c3)[nH]c3c2c(=O)[nH]c(=O)n3C)c1O	36*	-2	62*	-1	5
COc1ccc([N+](=O)[O-])cc1NC(=O)c1ccccc1SC	-2	6	1	-5	-43*
Cc1ccc(CNC(=O)C(=O)NCC2OCCN2S(=O)(=O)c2ccc(Br)cc2)cc1 (centres undefined)	1	31*	10	-4	-6
CCN(CC)CCNC(=O)c1cc(-c2ccc(Br)s2)nc2ccccc12	2	-5	34*!	-1	-5
COc1ccc(CNCC(=O)Nc2ccccc2-n2cccc2)cc1	-1	-4	12	2	-20
Cc1nc2c(c(C)nn2C(C)(C)C)c(C)c1CCC(=O)Nc1ccc(Br)cc1Br	0	5	4	0	-7
COc1ccc(CN2CCN(C(=O)c3ccc(S(=O)(=O)NCc4ccco4)cc3)CC2)cc1	0	-11	6	-6	-14
O=c1c2cc(Br)ccc2nc(-c2ccc(Cl)cc2)n1O	-1	12	107*	-6	4
Cc1ccc(NC(=O)c2ccc(CNS(=O)(=O)c3ccc4c(c3)C(C)(C)C(=O)N4C)cc2)cc1C	0	0	0	2	-3
COc1ccccc1C(=O)NCCC(=O)NCC(c1ccccc1OC)N1CCCC1 (centres undefined)	0	-3	2	-1	3
C=CCn1c(NC(=O)c2ccc(C)cc2)nc2ccccc21	0	-1	3	-2	2
Cc1nn(C(=O)c2cccc(Cl)c2)c(C)c1S(=O)(=O)N1CCOCC1	0	-2	1	-1	8
Cc1ccc(S(=O)(=O)N2CCOCC2)cc1C(=O)Nc1ccc(C(N)=O)cc1	1	0	3	-10	-32*
COc1ccc(C(=O)NC2CC2)cc1OC1CCN(Cc2cc(C)cc(C)c2)CC1	0	23	1	-19	-51*
CSc1ccc(CN(C)CC(=O)Nc2ccccc2Br)cc1	1	-1	3	1	-41*
Cc1cc(S(=O)(=O)NC2CCCCC2)c(C)s1	-1	-1	5	-6	-30*
COc1cc(/C=C2\Oc3cc(O)ccc3C2=O)ccc1O	33*	-7	63*	-6	7
O=C(c1cc(-c2ccccc2O)on1)N1CCc2ccccc2C1	0	-1	3	-6	-32*
CCN1CCN(Cc2c(O)ccc3c2O/C(=C\C=C\c2ccccc2OC)C3=O)CC1	33*	-5	112*	1	3
CCCC(=O)N1c2nc(C(C)C)nn2C2(CCCCC2)[C@@H]2CCCC[C@@H]21	-1	4	1	2	27
S=c1[nH]nc(-c2ccncc2)n1/N=C/c1cn(-c2ccccc2)nc1-c1ccccc1	0	30*	5	0	-6

Source: PubChem BioAssay
